These results are taken from PubChem BioAssay (Tox21).

Inconclusive results are not listed. Activity calls are given as the source filed them. Calls follow the shape of the dose curve; as a rule, active = well fitted inhibition curve with a large enough effect in the signal ratio in the repeat runs (not every such curve was filed as active); inconclusive = weak or mixed curves, or effect the other way; inactive = no such curve, though single readings can be large or run the other way; the % refers to the signal ratio.

Bile acid receptor (Homo sapiens), sequence (Q96RI1 whole entry, looked up): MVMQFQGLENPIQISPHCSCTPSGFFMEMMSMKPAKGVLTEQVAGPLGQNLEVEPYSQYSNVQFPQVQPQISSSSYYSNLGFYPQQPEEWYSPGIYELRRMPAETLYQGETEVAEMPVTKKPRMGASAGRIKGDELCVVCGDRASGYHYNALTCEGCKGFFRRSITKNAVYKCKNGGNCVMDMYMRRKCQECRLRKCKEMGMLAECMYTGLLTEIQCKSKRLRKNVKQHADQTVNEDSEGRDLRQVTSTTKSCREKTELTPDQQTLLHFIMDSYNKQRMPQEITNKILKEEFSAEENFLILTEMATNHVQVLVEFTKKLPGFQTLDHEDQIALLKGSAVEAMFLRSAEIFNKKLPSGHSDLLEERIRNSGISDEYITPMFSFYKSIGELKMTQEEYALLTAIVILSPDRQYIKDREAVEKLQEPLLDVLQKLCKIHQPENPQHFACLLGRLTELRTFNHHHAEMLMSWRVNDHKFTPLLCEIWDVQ

In this test the target is Bile acid receptor (Homo sapiens) (UniProt Q96RI1). The test is described as follows: qHTS assay to identify small molecule antagonists of the farnesoid-X-receptor (FXR) signaling pathway (AID 743217). The conditions noted are these: HEK293T FXR-UAS-bla, beta-lactamase ratio, CDCA-stimulated, 16 h; series mostly up to 62.6 µM. From the text:
U.S. Tox21 Program National Center for Advancing Translational Sciences [NCATS] NIH Chemical Genomics Center [NCGC] U.S. Environmental Protection Agency [EPA] National Institutes of Environmental Health Sciences [NIEHS] National Toxicology Program [NTP] U.S. Food and Drug Administration [FDA] Tox21 Assay Overview: The farnesoid-X-receptor (FXR), a nuclear hormone receptor, is highly expressed in liver, intestine, kidney and adrenal cortex. Natural ligands of FXR are the bile acids (Cholic acid, Chenodeoxy cholic acid etc). FXR is an important regulator of diverse metabolic pathways, including the bile acid homeostasis, lipid and glucose metabolisms. FXR regulates the expression of target genes by binding either as a monomer or as a heterodimer with the retinoid X receptor (RXR). Numerous studies have reported that FXR exerts protective function during cholestasis, diabetes, liver regeneration, and cancer. To identify compounds that inhibit FXR signaling, GeneBLAzer FXR-UAS-bla HEK 293T cell line (Invitrogen, Carlsbad, CA) containing a beta-lactamase reporter gene under the control of a UAS response element was used to screen the Tox21 10K compound library.
Tox21 Assay Protocol Summary: FXR-bla cells were dispensed at 5000 cells/5uL/well in 1536-well black wall/clear bottom plates using a Multidrop Combi (Thermo Fisher Scientific, Waltham, MA) dispenser. After the assay plates were incubated at 37C and 5% CO2 for 5 h, 23 nL of compounds dissolved in DMSO, positive controls or DMSO only was transferred to the assay plate by a Pintool station (Kalypsys, San Diego, CA), followed by addition of 1 uL Chenodeoxycholic acid (50 uM, final concentration in the wells). The assay plates were incubated at 37C for 16 h. After 1 uL of LiveBLAzerTM B/G FRET substrate was added using a Bioraptr Flying Reagent Dispenser (FRD) workstation (Beckman Coulter, Indianapolis, IN), the plates were incubated at room temperature for 2 h, and fluorescence intensity was measured by an Envision plate reader (PerkinElmer, Shelton, CT).
For orientation: In qHTS, concentration-response curves come from the screen itself.
With `CC1=C2[C@H](/C=C(\C)C(=O)O)CC[C@@H](C)[C@H]2CC1`, the result was inactive. Under `OCCN(CCO)c1ccccc1` stands “inactive”. For `O=Cc1ccc(O)c(O)c1O` the value was “inactive”; for `CCCCCCCCCC/C=C/C#N`, “inactive”; for `FC(F)(F)C(Cl)(Cl)Cl`, “inactive”.

In the case of `NC(=O)NS(=O)(=O)c1ccc(Cl)cc1`, the outcome was inactive. With `O=C(Cl)c1cccc([N+](=O)[O-])c1`, the outcome was inactive. For `CC(=O)N[C@@H](CC(C)C)C(=O)O` the value was “inactive”; for `CCCCCCCCOC(=O)CCCCCCCCC(=O)OCCCCCCCC`, “inactive”; for `CC(C)C(=O)OC/C=C/c1ccccc1`, “inactive”. With `Oc1ccccc1C=NCc1ccccc1`, the outcome was inactive.

Consider `CC(C)(C)c1ccc(OC(=O)c2ccccc2O)cc1`, for which the result was inactive. Under `C1CCOC1` stands “inactive”. For `CC1CN(c2ccccc2)NC1=O` (stereo not given) the value was “inactive”. For `CCOc1ccc(NC(N)=O)cc1` the value was “inactive”; for `CN1[C@@H]2CC[C@H]1CC(OC(=O)c1c[nH]c3ccccc13)C2` (stereo not given in full), “inactive”; for `CS(=O)(=O)c1ccc([C@@H](O)[C@@H](CF)NC(=O)C(Cl)Cl)cc1`, “inactive”. Turning to `CN1CCN(C2=Nc3cc(F)ccc3Cc3ccccc32)CC1`, the result was inactive.

In the case of `FC(F)(F)C(F)(F)C(F)(F)C(F)(F)C(F)(F)C(F)(F)C(F)(F)C(F)(F)Br`, the result was inactive. Under `CCOC(=O)CS` stands “inactive”. For `CCC(=O)Nc1ccc(O)cc1` the value was “inactive”. Under `O=C1CCC(C2CCCCC2)CC1` stands “inactive”; under `CCC(=O)c1ccc2c(c1)N(CCCN(C)C)c1ccccc1S2`, “inactive”; under `C=CCc1cc(OC)c(O)c(C(=O)NCCO)c1`, “inactive”. With `Oc1ccccc1F`, the outcome was inactive.

As to `O=c1[nH]cnc2c1ncn2[C@@H]1O[C@H](CO)[C@@H](O)[C@H]1O`, the outcome was inactive.

Regarding `Cc1onc(-c2ccccc2)c1C(=O)Cl`, the outcome was inactive. `NCCC(O)(P(=O)(O)O)P(=O)(O)O`: the result was inactive. For `ClC(Cl)Cl`, the outcome was inactive.

Take `CC(C)C[C@H](NC(=O)OCC1c2ccccc2-c2ccccc21)C(=O)O`: the result was inactive.

With `CN(CCCN1c2ccccc2CCc2ccccc21)CC(=O)c1ccc(Cl)cc1`, the outcome was inactive. For `CCCc1c2oc(C(=O)O)cc(=O)c2cc2c(=O)cc(C(=O)O)n(CC)c12` the value was “inactive”; for `COc1cc(C)ccc1C(C)C`, “inactive”. Consider `O=c1oc2c(O)c(O)cc3c(=O)oc4c(O)c(O)cc1c4c23`, for which the result was inactive. As to `CCOC(=O)c1cc(=O)c2c(OCC(COc3cccc4oc(C(=O)OCC)cc(=O)c34)OC(=O)[C@@H](N)CCCCN)cccc2o1`, the outcome was inactive. For `CC(C)O`, the outcome was inactive. Take `CCCC(CCC)(C(=O)OCC)C(=O)OCC`: the result was inactive. For `COC(=O)/C=C(/C)N` the value was “inactive”; for `CCc1nnc(NS(=O)(=O)c2ccc(N)cc2)s1`, “inactive”; for `NC(=O)Cc1cccc(C(=O)c2ccccc2)c1N`, “inactive”.
